Data on 40 compounds can be found in PubChem BioAssay (Tox21).

Inconclusive results are not listed. A call without a number means that no potency is given here. The source made the active and inactive calls. The call rests on the fitted dose curve.

For this experiment, the target named is Beta-2 adrenergic receptor (Homo sapiens) (UniProt P07550). In words: Adrenergic beta2 receptor (ADRB2) small molecule antagonists, cell-based qHTS assay (AID 1963592). Further: nearly all actives have a fitted effect of over 50% in size. The note with it: CHO-ADRB2 cells, isoproterenol-stimulated cAMP HTRF ratio, 0.5 h; series mostly up to 92.4 µM. An excerpt: U.S. Tox21 Program National Center for Advancing Translational Sciences [NCATS] Division of Preclinical Innovation [DPI] U.S. Environmental Protection Agency [EPA] National Institutes of Environmental Health Sciences [NIEHS] National Toxicology Program [NTP] U.S. Food and Drug Administration [FDA] Tox21 Assay Overview: Beta adrenergic receptors (Beta-ARs) belong to the G-protein coupled receptor (GPCR) superfamily, includes three subtypes - beta1, beta2, and beta3. Beta1-AR is the predominant receptor subtype expressed in the heart, and beta2-AR is expressed in the kidney, lung, blood vessel and in the heart, and beta3 is found in the adipocytes. Beta1 and 2 ARs couple to Gs protein and elevate cyclic adenosine mono phosphate (cAMP), which activates protein kinase A and leads to the downstream signaling responsible for the physiological actions. Beta-AR agonists or antagonists are the most prescribed therapeutic agents for heart failure and asthma, and these were one of the first target receptors for the rational drug design. Tox21 10K compound library was screened using the cAMP-Gs dynamic assay (Cisbio Bioassays, Shelton, CT) to identify agonists/antagonists of the Gs-coupled human adrenergic, beta2 receptor (ADRB2) in the CHO-ADRB2 cell line (Codex BioSolutions, Inc. Gaithersburg, MD), which stably over-expresses ADRB2. The principle of cAMP-Gs dynamic assay is based on HTRF technology, which facilitates the fluorescence resonance energy transfer (FRET) between donor Europium cryptate and acceptor d2-labeled cAMP. The cAMP generated within cells competes with the red acceptor, d2-labled cAMP, for binding to the monoclonal anti-cAMP-cryptate (Europium donor). An increase in intracellular cAMP leads to the disruption of FRET signal, and the signal is inversely proportional to the cAMP concentration. Propranolol HCl (Sigma-Aldrich, St. Louis, MO) was used as a positive control in the screening.
Chain of Beta-2 adrenergic receptor (Homo sapiens) (P07550 whole entry, looked up): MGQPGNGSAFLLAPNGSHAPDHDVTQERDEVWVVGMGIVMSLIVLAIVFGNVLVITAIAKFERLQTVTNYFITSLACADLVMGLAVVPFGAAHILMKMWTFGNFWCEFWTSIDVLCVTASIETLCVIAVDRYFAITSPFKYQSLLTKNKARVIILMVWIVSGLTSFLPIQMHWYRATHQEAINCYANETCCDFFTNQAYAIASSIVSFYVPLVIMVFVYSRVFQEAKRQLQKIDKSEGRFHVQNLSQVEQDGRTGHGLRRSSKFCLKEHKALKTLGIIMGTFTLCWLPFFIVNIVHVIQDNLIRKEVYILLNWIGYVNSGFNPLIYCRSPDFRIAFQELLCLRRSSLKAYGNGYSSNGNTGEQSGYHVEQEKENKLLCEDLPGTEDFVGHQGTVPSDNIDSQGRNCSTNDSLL
Tox21 Assay Protocol Summary: CHO-ADRB2 cells were dispensed at 1,000/well in 4uL assay medium into white/solid 1536-well plates (Greiner Bio-One North America Inc., Monroe, NC) using a Multidrop Combi dispenser (ThermoFisher Scientific, Waltham, MA). The assay plates were incubated at 37C and 5% CO2 for an overnight (18-20hr). Then positive control and test compounds dissolved in DMSO were transferred to the assay plates at 23nL using a Pintool station (Wako, San Diego, CA). Following the compound and positive control transfer, 1uL agonist-stimulation mix containing 1nM Isoproterenol HCl, 100uM IBMX and 25uM Ro-20-1724 was added to each well of the assay plates using BioRAPTR Flying Reagent Dispenser (FRD, Beckman Coulter, Brea, CA). The assay plates were incubated at room temperature for 0.5hr. Then 2.5ul each d2-labled cAMP and anti-cAMP-cryptate solutions were added separately to each well of the assay plates using an FRD and the assay plates were incubated at room temperature for 1hr. The fluorescence signal was measured at two different wavelengths (665nm and 615nm) using an Envision plate reader (Perkin Elmer, Shelton, CT). Data were expressed as the ratio of 665 nm/615 nm.
Take `O=C(O)c1cc(=O)c2c(OCC(O)COc3cccc4oc(C(=O)O)cc(=O)c34)cccc2o1`: the Potency entry was “inactive”. Turning to `NCCC(O)(P(=O)(O)O)P(=O)(O)O`, the Potency entry is “inactive”. With `NCc1ccc(S(N)(=O)=O)cc1`, the Potency entry was “inactive”. Next, `CCCCCC/C=C/C(=O)OC`: “inactive”. For `CC(C)(c1cc(Br)c(OCC(Br)CBr)c(Br)c1)c1cc(Br)c(OCC(Br)CBr)c(Br)c1` (stereo not given), the Potency result was “inactive”. Regarding `CCCC[C@H]1CN(CC2CCOCC2)C(=O)OC12CCN(C1(C)CCN(C(=O)c3c(C)ncnc3C)CC1)CC2`, the Potency entry was “inactive”.

`CC(C)C(=O)O`: the Potency entry is “inactive”. With `CCCCCCOCCOCCO`, the Potency entry was “inactive”. Next, `O=C(O)C(=O)Nc1cccc(-c2nn[nH]n2)c1`: “inactive”; `O=C(O)c1cc(O)c(O)c(O)c1`: “inactive”. Take `CCC(C)(C)C1CCC(OC)CC1` (stereo not given): the Potency entry was “inactive”.

For `CCC(C(=O)OCCOCCN(CC)CC)c1ccccc1` (stereo not given), the Potency entry was “inactive”. Take `CCOC(C)(C)C`: the Potency result was “inactive”. For `CC(C)(C)c1cc(C(C)(C)C)c(O)c(C(C)(C)C)c1`, the Potency result was “inactive”. Regarding `CC1(C)O[C@H]2CC(=O)OC[C@]23[C@H]2CC[C@@]4(C)[C@H](c5ccoc5)OC(=O)[C@H]5O[C@]54[C@]2(C)C(=O)C[C@@H]13`, the Potency result was “inactive”. As for `c1ccc2cc3c4ccccc4c4ccccc4c3cc2c1`, the Potency entry was “inactive”. Next, `O=C(O)CNc1ccccc1`: “inactive”; `CO[Si](OC)(OC)c1ccccc1`: “inactive”. In the case of `CCCCCCCCCCCC(=O)N(C)CC(=O)O`, the Potency result was “inactive”. For `CCn1cc(C(=O)O)c(=O)c2cnc(N3CCNCC3)nc21`, the Potency result is “inactive”.

For the compound `O=C1OC2(c3cc(Br)c(O)c(Br)c3Oc3c2cc(Br)c(O)c3Br)c2c(Cl)c(Cl)c(Cl)c(Cl)c21`, the Potency result was “inactive”. For `COC(=O)OC`, the Potency result is “inactive”. Turning to `O=C(c1ccc(OCCN2CCCCC2)cc1)c1c(-c2ccc(O)cc2)sc2cc(O)ccc12`, the Potency entry was “inactive”.

Take `CCCCCCCCCCCCCCCCCCOCC(O)CO` (stereo not given): the Potency result was “inactive”. For `C=CCOc1cc(Cl)ccc1C(=O)NCCN(CC)CC`, the Potency entry was “inactive”. Consider `CC(C)(O)C(=O)O`, for which the Potency entry is “inactive”. Under `Cc1ccc(C(C)(C)C)cc1` stands “inactive”; under `C=C(C)C(=O)OCCOCCOCCOC(=O)C(=C)C`, “inactive”; under `C1CCCCC1`, “inactive”. On to `COc1ccc(N)c(OC)c1`, for which the Potency entry was “inactive”.

Take `CC(O)Cn1cnc2c1c(=O)n(C)c(=O)n2C` (stereo not given): the Potency entry was “inactive”. Take `N=C(N)c1ccc2cc(OC(=O)c3ccc(N=C(N)N)cc3)ccc2c1`: the Potency result is “inactive”. On to `C=CCOCC(CC)(CO)COCC=C`, for which the Potency entry was “inactive”. Consider `CCCCCCCC/C=C\CCCCCCCC(N)=O`, for which the Potency entry is “inactive”. Regarding `CC1=CC[C@@]23C[C@@H]1C(C)(C)[C@@H]2CC[C@H]3C`, the Potency result is “inactive”. On to `CCO[Si](C)(C)OCC`, for which the Potency result is “inactive”.

Turning to `C/C(=C(\CCO)SS/C(CCO)=C(\C)N(C=O)Cc1cnc(C)nc1N)N(C=O)Cc1cnc(C)nc1N`, the Potency result was “inactive”. As for `NC(=O)NNC(N)=O`, the Potency result is “inactive”. Next, `C=CCOC(=O)CCCCCCCC`: “inactive”; `Clc1cc(Cl)c(Cl)c(Cl)c1Cl`: “inactive”.
